Our source for the inhibition values is PubChem BioAssay AID485270 (The Scripps Research Institute Molecular Screening Center, 2010).

SMILES strings stand for the structures. The campaign covered roughly 330,000 compounds. About 5,800 (1.8%) were called active. This excerpt belongs to a sample that is enriched for actives. Unmarked numbers belong to inactive results. No stated cut-off is given here; in the data, active means inhibition mostly above about 38% (no sharp cut-off); inactive means mostly below about 40%.

Orexin/Hypocretin receptor type 1 (Homo sapiens), sequence (O43613 whole entry, looked up): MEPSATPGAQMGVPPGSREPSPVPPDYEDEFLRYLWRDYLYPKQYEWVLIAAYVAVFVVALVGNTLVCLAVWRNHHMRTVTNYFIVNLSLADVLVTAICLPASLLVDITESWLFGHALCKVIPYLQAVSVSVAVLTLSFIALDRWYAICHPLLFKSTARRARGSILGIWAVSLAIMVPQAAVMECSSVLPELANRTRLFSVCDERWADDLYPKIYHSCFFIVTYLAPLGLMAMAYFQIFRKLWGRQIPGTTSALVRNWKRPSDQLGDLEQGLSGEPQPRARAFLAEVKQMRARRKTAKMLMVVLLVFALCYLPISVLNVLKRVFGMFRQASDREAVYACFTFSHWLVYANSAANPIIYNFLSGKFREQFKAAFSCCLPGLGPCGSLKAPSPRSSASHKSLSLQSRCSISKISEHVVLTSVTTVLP

This experiment concerns the target Orexin/Hypocretin receptor type 1 (Homo sapiens) (UniProt O43613). The experiment in a line: blocks the human orexin 1 receptor (AID 485270).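 Further: 0% = agonist challenge alone and 100% = reference antagonist.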 The following applies: OX1R-expressing cells, FRET antagonist read-out; at 6.6 µM; hits give high values.
Consider `O=C(CCN1CCCCC1)N=Nc1c(O)[nH]c2ccccc12`, for which the inhibition was 22.5%.

As for `COc1cccc(N=c2oc3c(C)ncc(CO)c3cc2C(N)=O)c1`, the inhibition is 84.6% (active).

In the case of `CCOCCCNc1nc(-c2ccccc2)nc2ccccc12`, the inhibition is 13.2%.

Take `COc1ccc(S(=O)(=O)N2CCOCC2)cc1NC(=O)CSc1nnc(NC2CC2)s1`: the inhibition was 5.24%.

Consider `Oc1ccc(N=Cc2sc3ccccc3c2Cl)cc1`, for which the inhibition was 36.6%.

As to `COc1ccc(C(=O)c2c(C)oc3cc([N+](=O)[O-])c(O)c([N+](=O)[O-])c23)cc1`, the inhibition was 30.6%.

Consider `Cc1ccc(NC(=S)N2CCCC(c3ccccc3)=N2)cc1`, for which the inhibition was 14.4%.

`O=C(Nc1ccc2nc3n(c(=O)c2c1)CCCC3)c1ccc(Cl)nc1`: the inhibition is 4.47%.

Take `O=C(NNS(=O)(=O)c1ccc([N+](=O)[O-])cc1)C1CCCCC1`: the inhibition was 34.2%.

As for `CC(C)(C)OC(=O)C1=C(CO)CS[C@@H]2[C@H](NC(=O)Cc3ccccc3)C(=O)N12`, the inhibition was 17.7%.

On to `COc1ccc(OCC(=O)NNC(=O)C2CCC2)cc1`, for which the inhibition is -2.24%.

For the compound `CCCCNS(=O)(=O)CCNCc1ccccc1OC`, the inhibition was 5.19%.

With `Cc1cc(NC(=O)COC(=O)/C=C/c2ccc(C)o2)no1`, the inhibition was 1.38%.

With `O=C(N/N=C/c1ccc([N+](=O)[O-])o1)c1cccc(S(=O)(=O)N2CCOCC2)c1`, the inhibition was 44.6% (active).

With `O=C(CSc1ncnc2sccc12)NC1CCS(=O)(=O)C1` (centres undefined), the inhibition is 4.8%.

Regarding `NC(=O)Nc1ccc(C(=O)OCC(=O)NC2CCCc3ccccc32)cc1` (centres undefined), the inhibition is 19.8%.

`COC(=O)c1sccc1NC(=O)CSc1ccccc1NS(=O)(=O)c1cc(Cl)ccc1Cl`: the inhibition was 60.7% (active).

For `CN(C)/C=C(/C(=O)c1ccc(Cl)c(Cl)c1)c1nnnn1-c1ccccc1`, the inhibition is 4.6%.

Turning to `Cc1cc(=O)oc(C)c1C(=O)NCCN(C)Cc1ccccc1`, the inhibition was 98.2% (active).

With `CN(Cc1ccccc1)C(=O)COC(=O)/C=C/c1ccc2c(c1)OCO2`, the inhibition is 4.7%.

Regarding `CCOc1ccc(N(CC)S(=O)(=O)c2cccc3nsnc23)cc1`, the inhibition was 21.1%.

Turning to `O=C(CCNC(=O)c1ccccc1Cl)NN=Cc1ccco1`, the inhibition is 9.66%.

For the compound `O=C(c1ccco1)N1CCN(C(=O)C2c3ccccc3Oc3ccccc32)CC1`, the inhibition is -0.85%.

On to `COc1ccc(N2CCN(c3ccc([N+](=O)[O-])cc3Cl)CC2)cc1`, for which the inhibition was 11.7%.
